# Assay results reported in the supplement of paper PMC8728848.
# The entries come from a sample that favours the strongest signals as a whole.
# B1: Epa2 (Candida glabrata) (protein)
# chain: MGSSHHHHHHSSGLVPRGSHMASSKDPTSFPMGCSPQVLKTQPGLAVKLYSYGHPVPGCAYNTYQYPDFPRSGYKKERKLADITGVNGRIDIDLKPNDPCRVLSGNLPSNYNYQNTLTYTNFTMILYGYFQPKVTGYHTFNLEADDLLFMNLGAGNAFDCCRAESTLDNFGNYQSYSIWGTDKATADLTVFLVSGIYYPIRLFYVNRDNNAVLDFSFSTEFNKEIIHDFTSYFFSASDEEQCPGNI
# Legend:
# Assay in all cases: glycan array binding signal (z-score within array); higher = stronger binding
# Conditions in all cases: glycan notation: IUPAC condensed, linker removed
# [1] = molecular target: Fuc(a1-2)Gal(b1-3)[Fuc(a1-4)]GlcNAc
# Outline: (§1)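 Columns mapping to the same glycan were averaged after glycan names were converted to IUPAC-condensed notation. The data come from 3228 arrays in the Consortium for Functional Glycomics database, limited to those with an available protein sequence. Binding is reported as a within-array Z-score averaged across arrays of one protein sequence and across linkers.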
# [2] = molecular target: Fuc(a1-2)Gal(b1-3)[Fuc(a1-4)]GlcNAc(b1-3)[Fuc(a1-3)[Gal(b1-4)]GlcNAc(b1-6)]Gal(b1-4)Glc
# Outline: as §1
# [3] = molecular target: Fuc(a1-2)Gal(b1-4)Fuc(a1-3)]GlcNAc(b1-2)Man(a1-3)[Fuc(a1-2)Gal(b1-4)[Fuc(a1-3)]GlcNAc(b1-2)Man(a1-6)]Man(b1-4)GlcNAc(b1-4)GlcNAc
# Outline: as §1
# Fuc(a1-2)Gal(b1-4)GlcNAc = molecular target: Fuc(a1-2)Gal(b1-4)GlcNAc
# Outline: as §1
# [4] = molecular target: Fuc(a1-2)Gal(b1-4)GlcNAc(b1-6)GalNAc
# Outline: as §1
# [5] = molecular target: Fuc(a1-2)Gal(b1-4)[Fuc(a1-3)]GlcNAc(b1-3)GalNAc
# Outline: as §1
# [6] = molecular target: Fuc(a1-2)Gal6S(b1-3)GlcNAc6S
# Outline: as §1
# [7] = molecular target: Fuc(a1-2)[Gal(a1-3)]Gal(b1-3)GlcNAc
# Outline: as §1
# [8] = molecular target: Fuc(a1-2)[Gal(a1-3)]Gal(b1-4)[Fuc(a1-3)]Glc
# Outline: as §1
# [9] = molecular target: Fuc(a1-2)[GalNAc(a1-3)]Gal(b1-3)GalNAc(b1-3)Gal(a1-4)Gal(b1-4)Glc
# Outline: as §1
# [10] = molecular target: Fuc(a1-2)[GalNAc(a1-3)]Gal(b1-4)GlcNAc(b1-2)Man(a1-3)[Fuc(a1-2)[GalNAc(a1-3)]Gal(b1-4)GlcNAc(b1-2)Man(a1-6)]Man(b1-4)GlcNAc(b1-4)[Fuc(a1-6)]GlcNAc
# Outline: as §1
# [11] = molecular target: Fuc(a1-2)[GalNAc(a1-3)]Gal(b1-4)GlcNAc(b1-3)Gal(b1-4)GlcNAc
# Outline: as §1
# [12] = molecular target: Fuc(a1-2)[GalNAc(a1-3)]Gal(b1-4)[Fuc(a1-3)]GlcNAc(b1-3)GalNAc
# Outline: as §1
# [13] = molecular target: Fuc(a1-3)[Gal(b1-4)]GlcNAc(b1-2)Man
# Outline: as §1
# [14] = molecular target: Fuc(a1-3)[Gal(b1-4)]GlcNAc(b1-3)GalNAc
# Outline: as §1
# [15] = molecular target: Fuc(a1-3)[Gal(b1-4)]GlcNAc(b1-6)GalNAc
# Outline: as §1
# [16] = molecular target: Gal(a1-3)Gal(b1-3)[Fuc(a1-4)]GlcNAc(b1-2)Man(a1-3)[Gal(a1-3)Gal(b1-3)[Fuc(a1-4)]GlcNAc(b1-2)Man(a1-6)]Man(b1-4)GlcNAc(b1-4)GlcNAc
# Outline: as §1
# Gal(a1-4)GlcNAc = molecular target: Gal(a1-4)GlcNAc
# Outline: as §1
# [17] = molecular target: Gal(b1-3)[Neu5Ac(a2-6)]GlcNAc(b1-4)Gal(b1-4)Glc
# Outline: as §1
# Gal(b1-4)Glc6S = molecular target: Gal(b1-4)Glc6S
# Outline: as §1
# [18] = molecular target: Gal(b1-4)GlcNAc(b1-3)Gal(b1-3)GalNAc
# Outline: as §1
# [19] = molecular target: Gal(b1-4)GlcNAc(b1-3)Gal(b1-3)GlcNAc
# Outline: as §1
# [20] = molecular target: Gal(b1-4)GlcNAc(b1-3)Gal(b1-4)GlcNAc
# Outline: as §1
# [21] = molecular target: Gal(b1-4)GlcNAc(b1-3)GalNAc
# Outline: as §1
# [22] = molecular target: Gal(b1-4)GlcNAc(b1-3)[Fuc(a1-3)GlcNAc(b1-6)]Gal(b1-4)Glc
# Outline: as §1
# [23] = molecular target: Gal(b1-4)GlcNAc(b1-3)[GlcNAc(b1-6)]Gal(b1-4)GlcNAc
# Outline: as §1
# Gal3S(b1-3)GlcNAc = molecular target: Gal3S(b1-3)GlcNAc
# Outline: as §1
# [24] = molecular target: Gal3S(b1-3)[Fuc(a1-4)]GlcNAc
# Outline: as §1
# Gal3S6S(b1-4)GlcNAc6S = molecular target: Gal3S6S(b1-4)GlcNAc6S
# Outline: as §1
# Gal4S(b1-4)GlcNAc = molecular target: Gal4S(b1-4)GlcNAc
# Outline: as §1
# Gal6S(b1-4)GlcNAc6S = molecular target: Gal6S(b1-4)GlcNAc6S
# Outline: as §1
# [25] = molecular target: GalNAc(b1-3)Gal(a1-4)Gal(b1-4)GlcNAc(b1-3)Gal(b1-4)Glc
# Outline: as §1
# GalNAc4S6S(b1-4)GlcNAc = molecular target: GalNAc4S6S(b1-4)GlcNAc
# Outline: as §1
# Glc(b1-4)Glc = molecular target: Glc(b1-4)Glc
# Outline: as §1
# GlcA(b1-6)Gal = molecular target: GlcA(b1-6)Gal
# Outline: as §1
# [26] = molecular target: GlcNAc(a1-4)Gal(b1-4)GalNAc
# Outline: as §1
# [27] = molecular target: GlcNAc(b1-2)[GlcNAc(b1-6)]Man(a1-6)[GlcNAc(b1-2)Man(a1-3)]Man(b1-4)GlcNAc(b1-4)GlcNAc
# Outline: as §1
# [28] = molecular target: GlcNAc(b1-2)[GlcNAc(b1-6)]Man(a1-6)[GlcNAc(b1-4)][GlcNAc(b1-2)Man(a1-3)]Man(b1-4)GlcNAc(b1-4)GlcNAc
# Outline: as §1
# [29] = molecular target: GlcNAc(b1-4)GlcNAc(b1-4)GlcNAc(b1-4)GlcNAc(b1-4)GlcNAc(b1-4)GlcNAc
# Outline: as §1
# Kdn(a2-3)Gal(b1-3)GalNAc = molecular target: Kdn(a2-3)Gal(b1-3)GalNAc
# Outline: as §1
# [30] = molecular target: Man(a1-2)Man(a1-3)[Man(a1-6)]Man(a1-6)[Man(a1-2)Man(a1-3)]Man(b1-4)GlcNAc(b1-4)GlcNAc
# Outline: as §1
# [31] = molecular target: Neu5Ac(a2-3)Gal(b1-3)GlcNAc6S
# Outline: as §1
# [32] = molecular target: Neu5Ac(a2-3)Gal(b1-3)[GlcNAc(b1-6)]GalNAc
# Outline: as §1
# [33] = molecular target: Neu5Ac(a2-3)Gal(b1-3)[Neu5Ac(a2-6)]GlcNAc(b1-3)[Fuc(a1-3)[Gal(b1-4)]GlcNAc(b1-6)]Gal(b1-4)Glc
# Outline: as §1
# Neu5Ac(a2-3)Gal(b1-4)Glc = molecular target: Neu5Ac(a2-3)Gal(b1-4)Glc
# Outline: as §1
# [34] = molecular target: Neu5Ac(a2-3)Gal(b1-4)GlcNAc(b1-2)Man
# Outline: as §1
# [35] = molecular target: Neu5Ac(a2-3)Gal(b1-4)GlcNAc(b1-3)Gal(b1-4)GlcNAc(b1-2)Man(a1-3)[Neu5Ac(a2-3)Gal(b1-4)GlcNAc(b1-3)Gal(b1-4)GlcNAc(b1-2)Man(a1-6)]Man(b1-4)GlcNAc(b1-4)GlcNAc
# Outline: as §1
# [36] = molecular target: Neu5Ac(a2-3)Gal(b1-4)GlcNAc(b1-3)Gal(b1-4)GlcNAc(b1-3)Gal(b1-4)GlcNAc(b1-2)Man(a1-3)[Neu5Ac(a2-3)Gal(b1-4)GlcNAc(b1-3)Gal(b1-4)GlcNAc(b1-3)Gal(b1-4)GlcNAc(b1-2)Man(a1-6)]GalNAc
# Outline: as §1
# [37] = molecular target: Neu5Ac(a2-3)Gal(b1-4)GlcNAc(b1-3)[Neu5Ac(a2-3)Gal(b1-4)GlcNAc(b1-6)]GalNAc
# Outline: as §1
# [38] = molecular target: Neu5Ac(a2-3)Gal(b1-4)[Fuc(a1-3)]GlcNAc(b1-2)Man
# Outline: as §1
# [39] = molecular target: Neu5Ac(a2-6)Gal(b1-4)GlcNAc(b1-2)Man(a1-3)[GlcNAc(b1-2)Man(a1-6)]Man(b1-4)GlcNAc(b1-4)GlcNAc
# Outline: as §1
# [40] = molecular target: Neu5Ac(a2-6)Gal(b1-4)GlcNAc(b1-2)Man(a1-3)[Neu5Ac(a2-3)Gal(b1-4)GlcNAc(b1-2)Man(a1-6)]Man(b1-4)GlcNAc(b1-4)GlcNAc
# Outline: as §1
# [41] = molecular target: Neu5Ac(a2-6)Gal(b1-4)GlcNAc(b1-2)Man(a1-3)[Neu5Ac(a2-6)Gal(b1-4)GlcNAc(b1-2)Man(a1-6)]Man(b1-4)GlcNAc(b1-4)[Fuc(a1-6)]GlcNAc
# Outline: as §1
# [42] = molecular target: Neu5Ac(a2-6)Gal(b1-4)GlcNAc6S
# Outline: as §1
# [43] = molecular target: Neu5Ac(a2-6)GlcNAc(b1-4)GlcNAc(b1-4)GlcNAc
# Outline: as §1
# [44] = molecular target: Neu5Ac(a2-8)Neu5Gc(a2-3)Gal(b1-4)GlcNAc
# Outline: as §1
# [45] = molecular target: Neu5Ac9Ac(a2-3)Gal(b1-4)GlcNAc
# Outline: as §1
# [46] = molecular target: Neu5Ac9Ac(a2-6)Gal(b1-4)GlcNAc
# Outline: as §1
# [47] = molecular target: Neu5Gc(a2-3)Gal(b1-4)GlcNAc
# Outline: as §1
binder,measurement,setting,value
B1,glycan array binding signal (z-score),[1],0.672
same,glycan array binding signal (z-score),[2],0.365
same,glycan array binding signal (z-score),[3],0.533
same,glycan array binding signal (z-score),Fuc(a1-2)Gal(b1-4)GlcNAc,-0.046
same,glycan array binding signal (z-score),[4],2.02
same,glycan array binding signal (z-score),[5],4.06
same,glycan array binding signal (z-score),[6],1.81
same,glycan array binding signal (z-score),[7],-0.553
same,glycan array binding signal (z-score),[8],-0.56
same,glycan array binding signal (z-score),[9],-0.252
same,glycan array binding signal (z-score),[10],-0.26
same,glycan array binding signal (z-score),[11],-0.172
same,glycan array binding signal (z-score),[12],4.26
same,glycan array binding signal (z-score),[13],-1.15
same,glycan array binding signal (z-score),[14],0.659
same,glycan array binding signal (z-score),[15],2.23
same,glycan array binding signal (z-score),[16],-0.479
same,glycan array binding signal (z-score),Gal(a1-4)GlcNAc,2.5
same,glycan array binding signal (z-score),[17],0.015
same,glycan array binding signal (z-score),Gal(b1-4)Glc6S,-0.198
same,glycan array binding signal (z-score),[18],0.503
same,glycan array binding signal (z-score),[19],-0.725
same,glycan array binding signal (z-score),[20],-0.158
same,glycan array binding signal (z-score),[21],-0.071
same,glycan array binding signal (z-score),[22],0.111
same,glycan array binding signal (z-score),[23],-1.09
same,glycan array binding signal (z-score),Gal3S(b1-3)GlcNAc,-0.16
same,glycan array binding signal (z-score),[24],0.641
same,glycan array binding signal (z-score),Gal3S6S(b1-4)GlcNAc6S,2.14
same,glycan array binding signal (z-score),Gal4S(b1-4)GlcNAc,-0.316
same,glycan array binding signal (z-score),Gal6S(b1-4)GlcNAc6S,2.81
same,glycan array binding signal (z-score),[25],1.03
same,glycan array binding signal (z-score),GalNAc4S6S(b1-4)GlcNAc,0.176
same,glycan array binding signal (z-score),Glc(b1-4)Glc,0.058
same,glycan array binding signal (z-score),GlcA(b1-6)Gal,0.586
same,glycan array binding signal (z-score),[26],-0.65
same,glycan array binding signal (z-score),[27],-0.896
same,glycan array binding signal (z-score),[28],-0.884
same,glycan array binding signal (z-score),[29],-0.072
same,glycan array binding signal (z-score),Kdn(a2-3)Gal(b1-3)GalNAc,2.25
same,glycan array binding signal (z-score),[30],-1.18
same,glycan array binding signal (z-score),[31],0.604
same,glycan array binding signal (z-score),[32],-0.044
same,glycan array binding signal (z-score),[33],0.369
same,glycan array binding signal (z-score),Neu5Ac(a2-3)Gal(b1-4)Glc,0.776
same,glycan array binding signal (z-score),[34],3.5
same,glycan array binding signal (z-score),[35],0.377
same,glycan array binding signal (z-score),[36],2.23
same,glycan array binding signal (z-score),[37],3.03
same,glycan array binding signal (z-score),[38],-0.325
same,glycan array binding signal (z-score),[39],-0.681
same,glycan array binding signal (z-score),[40],-0.821
same,glycan array binding signal (z-score),[41],-0.149
same,glycan array binding signal (z-score),[42],-0.614
same,glycan array binding signal (z-score),[43],-0.626
same,glycan array binding signal (z-score),[44],-1.11
same,glycan array binding signal (z-score),[45],-0.074
same,glycan array binding signal (z-score),[46],-0.169
same,glycan array binding signal (z-score),[47],-0.248
